The values that follow come from PubChem BioAssay (Tox21).

Results filed as inconclusive are left out. A call without a number means that no potency is given here. The source holds several records for some structures; these can differ, active in one and inactive in another. Activity calls are given as the source filed them. Unless noted, calls come from the whole dose curve; as a rule, active = well fitted cell-killing curve with a large enough effect in the repeat runs (not every such curve was filed as active); inconclusive = weak or mixed curves, or effect the other way; inactive = no such curve, though single readings can be large or run the other way.

For one assay, the target named is Bile acid receptor (Homo sapiens) (UniProt Q96RI1). The assay can be described thus: qHTS assay to identify small molecule antagonists of the farnesoid-X-receptor (FXR) signaling pathway (AID 743217; active = well fitted inhibition curve with a large enough effect in the signal ratio in the repeat runs, not every such curve was filed as active; the % refers to the signal ratio). As to conditions: HEK293T FXR-UAS-bla, beta-lactamase ratio, CDCA-stimulated, 16 h; series mostly up to 62.6 µM; activity change, negative = inhibition: at the top concentration. The method in brief: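 Quantitative HTS, beta-lactamase reporter format: FXR-UAS-bla HEK 293T cells co-treated 16 h at 37 °C with compounds and 50 uM final chenodeoxycholic acid, then read by B/G FRET fluorescence.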
Chain of Bile acid receptor (Homo sapiens) (Q96RI1 whole entry, looked up): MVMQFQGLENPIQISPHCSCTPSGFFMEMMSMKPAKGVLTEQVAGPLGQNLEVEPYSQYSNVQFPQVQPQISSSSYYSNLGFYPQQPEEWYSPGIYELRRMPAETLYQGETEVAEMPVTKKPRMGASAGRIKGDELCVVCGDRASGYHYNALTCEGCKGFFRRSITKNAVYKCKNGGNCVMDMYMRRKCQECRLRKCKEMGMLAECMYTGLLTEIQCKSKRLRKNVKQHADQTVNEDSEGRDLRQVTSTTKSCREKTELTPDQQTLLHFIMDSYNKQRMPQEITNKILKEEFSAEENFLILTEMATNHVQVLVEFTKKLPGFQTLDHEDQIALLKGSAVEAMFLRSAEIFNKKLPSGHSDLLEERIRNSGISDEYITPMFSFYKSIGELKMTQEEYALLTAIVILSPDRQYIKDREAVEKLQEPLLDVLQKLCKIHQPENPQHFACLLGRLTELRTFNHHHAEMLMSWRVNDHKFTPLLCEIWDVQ
On to `CN1C(C(=O)Nc2ccccn2)=C(O)c2ccccc2S1(=O)=O`, for which the “activity change, negative = inhibition” value is 2.56% (inactive).

As for `OCCO`, the Potency result is “inactive”.

For the compound `CC(CCC(=O)O)(c1ccc(O)cc1)c1ccc(O)cc1`, the Potency entry was “inactive”.

With `COc1ccc(OC)c(C(O)CNC(=O)CN)c1` (centres undefined), the Potency result is “inactive”.

For the compound `CCCc1c(OCCCCc2nn[nH]n2)ccc(C(C)=O)c1O`, the “activity change, negative = inhibition” value is -9.21% (inactive).

Regarding `CC1=CCC(C(C)(C)O)CC1` (centres undefined), the Potency result is “inactive”.

As for `CC(C)Oc1ccc2c(=O)c(-c3ccccc3)coc2c1`, the Potency result is “inactive”.

On to `O=C1c2cccc(O)c2C(=O)c2c(O)cccc21`, for which the Potency entry is “inactive”.

For `CC(C)=CCC/C(C)=C\CO`, the Potency result was “inactive”.

With `Cc1c(OCC(F)(F)F)ccnc1CS(=O)c1nc2ccccc2[nH]1` (centres undefined), the Potency result is “inactive”.

Take `C[Si](C)(C)O[Si](C)(C)C`: the Potency entry is “inactive”.

On to `O=CCc1ccccc1`, for which the Potency entry is “inactive”.

As to `c1ccc2sc(SSN3CCOCC3)nc2c1`, the Potency result was “inactive”.

As to `c1ccc2cc(Nc3ccc(Nc4ccc5ccccc5c4)cc3)ccc2c1`, the “activity change, negative = inhibition” value is -4.96% [at 81.1 µM] (inactive).

For the compound `CC(=O)c1ccccn1`, the “activity change, negative = inhibition” value was -9.31% [at 81.1 µM] (inactive).

Turning to `CC(C)OC=O`, the Potency result was “inactive”.

Regarding `COc1ccccc1/C=C/C=O`, the “activity change, negative = inhibition” value is 0.726% [at 81.1 µM] (inactive).

Take `O=CCCCC=O`: the Potency entry was “inactive”.

On to `Cc1ncc[nH]1`, for which the Potency result was “inactive”.

Test system in a further assay: not listed separately
Kind of assay: qHTS assay to identify small molecule agonists of the farnesoid-X-receptor (FXR) signaling pathway - cell viability counter screen (AID 743218; active = well fitted cell-killing curve with a large enough effect in the repeat runs; note: nearly all actives have a fitted effect of over 45% in size; note: potency is the fitted concentration of half-maximal effect). The following applies: FXR-bla HEK293T viability, CellTiter-Glo luminescence, 16 h; series mostly up to 62.6 µM; viability change, negative = cytotoxic: at the top concentration. The method in brief:
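Same-well cytotoxicity check on FXR-UAS-bla HEK 293T cells: 5 h attachment, 16 h compound at 37 C, CellTiter-Glo luminescence read at room temperature after 30 min.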
In general terms: Quantitative high-throughput screening tests each substance at several concentrations.
Regarding `CCCCOCCOCCO`, the Potency result was “inactive”.

On to `CC(C)(C)NC(=O)[C@H]1CC[C@H]2[C@@H]3CC[C@H]4NC(=O)C=C[C@]4(C)[C@H]3CC[C@]12C`, for which the Potency entry was “inactive”.

As to `CN1C(C(=O)Nc2ccccn2)=C(O)c2ccccc2S1(=O)=O`, the Potency result was “inactive”.

In the case of `OCCO`, the Potency result was “inactive”.

`CC(CCC(=O)O)(c1ccc(O)cc1)c1ccc(O)cc1`: the Potency result was “inactive”.

For the compound `COc1ccc(OC)c(C(O)CNC(=O)CN)c1` (centres undefined), the Potency result is “inactive”.

Turning to `CCCc1c(OCCCCc2nn[nH]n2)ccc(C(C)=O)c1O`, the “viability change, negative = cytotoxic” value is 10.7% (inactive).

For `O=[N+]([O-])c1ccc2c(c1)Cc1ccccc1-2`, the Potency result is “inactive”.

Consider `CC1=CCC(C(C)(C)O)CC1` (centres undefined), for which the “viability change, negative = cytotoxic” value is 1.12% (inactive).

For the compound `CC(C)Oc1ccc2c(=O)c(-c3ccccc3)coc2c1`, the Potency entry is “inactive”.

Take `O=C1c2cccc(O)c2C(=O)c2c(O)cccc21`: the “viability change, negative = cytotoxic” value is -12.9% [at 81.1 µM] (inactive).

In the case of `CC(C)=CCC/C(C)=C\CO`, the Potency entry is “inactive”.

For `Cc1c(OCC(F)(F)F)ccnc1CS(=O)c1nc2ccccc2[nH]1` (centres undefined), the “viability change, negative = cytotoxic” value is 7.2% (inactive).

In the case of `C[Si](C)(C)O[Si](C)(C)C`, the Potency entry was “inactive”.

Consider `CC(=O)O[C@]1(C(C)=O)CC[C@H]2[C@@H]3C=C(Cl)C4=CC(=O)[C@@H]5C[C@@H]5[C@]4(C)[C@H]3CC[C@@]21C`, for which the Potency result was “inactive”.

On to `O=CCc1ccccc1`, for which the Potency entry was “inactive”.

On to `c1ccc2sc(SSN3CCOCC3)nc2c1`, for which the Potency result was “inactive”.

As for `c1cc(-c2ccncc2)ccn1`, the Potency result is “inactive”.

On to `CC(C)=CCCC(C)CCO` (centres undefined), for which the “viability change, negative = cytotoxic” value was 10.7% (inactive).

With `CCCC(=O)O`, the Potency result was “inactive”.

Take `c1ccc2cc(Nc3ccc(Nc4ccc5ccccc5c4)cc3)ccc2c1`: the “viability change, negative = cytotoxic” value is -0.46% (inactive).

Consider `CCCCC(CC)COC(=O)c1ccc(N(C)C)cc1` (centres undefined), for which the “viability change, negative = cytotoxic” value was 1.03% (inactive).

Turning to `CC(=O)c1ccccn1`, the Potency result was “inactive”.

For the compound `CCCCCCCCCCCO`, the “viability change, negative = cytotoxic” value is -2.55% [at 81.1 µM] (inactive).

For `CC(C)OC=O`, the “viability change, negative = cytotoxic” value is -1.43% [at 81.1 µM] (inactive).

For `COc1ccccc1/C=C/C=O`, the Potency entry was “inactive”.

For the compound `O=C(O)c1ccccc1Nc1cccc(C(F)(F)F)c1`, the Potency result was “inactive”.

On to `O=CCCCC=O`, for which the Potency result is “inactive”.

Consider `O=C(c1ccccc1)c1ccccc1O`, for which the Potency entry was “inactive”.

`CCOCCOCCO`: the Potency result was “inactive”.

For `COc1ccc(C(=O)CC(=O)c2ccc(C(C)(C)C)cc2)cc1`, the “viability change, negative = cytotoxic” value was -1.37% (inactive).

Take `C[C@]12CC[C@H]3[C@@H](CCC4=CC(=O)CC[C@@]43C)[C@@H]1CC[C@@H]2C(=O)CO`: the “viability change, negative = cytotoxic” value is 10.1% (inactive).

As to `CNCCCC12CCC(c3ccccc31)c1ccccc12`, the Potency was 19.5 µM (active) and inactive.

For `Nc1ccc(S(=O)(=O)Nc2cnc3ccccc3n2)cc1`, the Potency entry is “inactive”.

`Cc1ncc[nH]1`: the Potency result was “inactive”.

With `Brc1cc(Oc2cc(Br)c(Br)c(Br)c2Br)c(Br)c(Br)c1Br`, the “viability change, negative = cytotoxic” value was 4.22% (inactive).

A further assay deals with Bile acid receptor (Homo sapiens) (UniProt Q96RI1). The assay can be described thus: qHTS assay to identify small molecule agonists of the farnesoid-X-receptor (FXR) signaling pathway (AID 743220; active = well fitted activation curve with a large enough effect in the signal ratio in the repeat runs, not every such curve was filed as active; the % refers to the signal ratio). The following applies: HEK293T FXR-UAS-bla, beta-lactamase FRET ratio, 16 h; series mostly up to 62.6 µM; activation: at the top concentration. An outline of the steps: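 FXR-UAS-bla HEK 293T cells carrying a UAS-driven beta-lactamase reporter were plated for 5 h at 37C/5% CO2, then exposed to DMSO-dissolved Tox21 10K compounds for 16 h at 37C. A LiveBLAzer B/G FRET substrate was loaded for 2 h at room temperature before fluorescence reading.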
Turning to `CC(C)(C)NC(=O)[C@H]1CC[C@H]2[C@@H]3CC[C@H]4NC(=O)C=C[C@]4(C)[C@H]3CC[C@]12C`, the “activation” value is 5.58% (inactive).

As for `CN1C(C(=O)Nc2ccccn2)=C(O)c2ccccc2S1(=O)=O`, the outcome was inactive.

In the case of `OCCO`, the result was inactive.

`CC(CCC(=O)O)(c1ccc(O)cc1)c1ccc(O)cc1`: the result was inactive.

`COc1ccc(OC)c(C(O)CNC(=O)CN)c1` (centres undefined): the result was inactive.

In the case of `CCCc1c(OCCCCc2nn[nH]n2)ccc(C(C)=O)c1O`, the “activation” value is -0.793% (inactive).

Regarding `CC1=CCC(C(C)(C)O)CC1` (centres undefined), the outcome was inactive.

In the case of `CC(C)Oc1ccc2c(=O)c(-c3ccccc3)coc2c1`, the outcome was inactive.

In the case of `CC(C)=CCC/C(C)=C\CO`, the result was inactive.

Regarding `Cc1c(OCC(F)(F)F)ccnc1CS(=O)c1nc2ccccc2[nH]1` (centres undefined), the outcome was inactive.

`C[Si](C)(C)O[Si](C)(C)C`: the result was inactive.

For the compound `O=CCc1ccccc1`, the result was inactive.

As for `c1ccc2sc(SSN3CCOCC3)nc2c1`, the “activation” value is 0.186% (inactive).

Consider `CCCCC(CC)COC(=O)c1ccc(N(C)C)cc1` (centres undefined), for which the result was inactive.

As to `CC(=O)c1ccccn1`, the result was inactive.

Consider `CCCCCCCCCCCO`, for which the “activation” value is 0.651% [at 81.1 µM] (inactive).

`CC(C)OC=O`: the result was inactive.

`COc1ccccc1/C=C/C=O`: the result was inactive.

As to `O=CCCCC=O`, the result was inactive.

Turning to `COc1ccc(C(=O)CC(=O)c2ccc(C(C)(C)C)cc2)cc1`, the result was inactive.

Turning to `Cc1ncc[nH]1`, the result was inactive.

Test system in a further assay: not listed separately
The assay can be described thus: qHTS assay to identify small molecule antagonists of the farnesoid-X-receptor (FXR) signaling pathway - cell viability counter screen (AID 743221). Note: nearly all actives have a fitted effect of over 50% in size. Note: potency is the fitted concentration of half-maximal effect. The following applies: FXR-bla HEK293T viability, CellTiter-Glo luminescence, 16 h; series mostly up to 62.6 µM; activity change, negative = cytotoxicity: at the top concentration. An outline of the steps:
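GeneBLAzer FXR-UAS-bla HEK 293T cells, compound plus chenodeoxycholic acid (50 uM final), 16 h at 37 C. CellTiter-Glo added to the same wells after the beta-lactamase read; luminescence read after 30 min at room temperature as viability.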
Consider `CCCCOCCOCCO`, for which the Potency entry is “inactive”.

With `CC(C)(C)NC(=O)[C@H]1CC[C@H]2[C@@H]3CC[C@H]4NC(=O)C=C[C@]4(C)[C@H]3CC[C@]12C`, the Potency result is “inactive”.

For the compound `O=c1oc(=O)c2cc3c(=O)oc(=O)c3cc12`, the Potency entry was “inactive”.

Consider `CN1C(C(=O)Nc2ccccn2)=C(O)c2ccccc2S1(=O)=O`, for which the Potency entry is “inactive”.

As for `OCCO`, the Potency result was “inactive”.

Turning to `CC(CCC(=O)O)(c1ccc(O)cc1)c1ccc(O)cc1`, the Potency entry is “inactive”.

With `COc1ccc(OC)c(C(O)CNC(=O)CN)c1` (centres undefined), the Potency entry was “inactive”.

Turning to `CCCc1c(OCCCCc2nn[nH]n2)ccc(C(C)=O)c1O`, the Potency result was “inactive”.

As for `O=[N+]([O-])c1ccc2c(c1)Cc1ccccc1-2`, the Potency entry was “inactive”.

In the case of `CC1=CCC(C(C)(C)O)CC1` (centres undefined), the Potency result was “inactive”.

`CC(C)Oc1ccc2c(=O)c(-c3ccccc3)coc2c1`: the Potency result is “inactive”.

Turning to `O=C1c2cccc(O)c2C(=O)c2c(O)cccc21`, the “activity change, negative = cytotoxicity” value is 2.83% (inactive).

As for `CC(C)=CCC/C(C)=C\CO`, the Potency entry is “inactive”.

On to `Cc1c(OCC(F)(F)F)ccnc1CS(=O)c1nc2ccccc2[nH]1` (centres undefined), for which the Potency result is “inactive”.

With `C[Si](C)(C)O[Si](C)(C)C`, the Potency result was “inactive”.

`CC(=O)O[C@]1(C(C)=O)CC[C@H]2[C@@H]3C=C(Cl)C4=CC(=O)[C@@H]5C[C@@H]5[C@]4(C)[C@H]3CC[C@@]21C`: the “activity change, negative = cytotoxicity” value was 2.93% (inactive).

With `O=CCc1ccccc1`, the Potency result is “inactive”.

`c1ccc2sc(SSN3CCOCC3)nc2c1`: the Potency entry is “inactive”.

In the case of `c1cc(-c2ccncc2)ccn1`, the Potency result was “inactive”.

As for `CC(C)=CCCC(C)CCO` (centres undefined), the “activity change, negative = cytotoxicity” value is -6.74% (inactive).

Regarding `CCCC(=O)O`, the Potency entry was “inactive”.

For `c1ccc2cc(Nc3ccc(Nc4ccc5ccccc5c4)cc3)ccc2c1`, the Potency result was “inactive”.

Take `CCCCC(CC)COC(=O)c1ccc(N(C)C)cc1` (centres undefined): the Potency result was “inactive”.

As to `CC(=O)c1ccccn1`, the Potency entry is “inactive”.

Take `CCCCCCCCCCCO`: the “activity change, negative = cytotoxicity” value is -12% [at 81.1 µM] (inactive).

Regarding `CC(C)OC=O`, the Potency entry is “inactive”.

Take `COc1ccccc1/C=C/C=O`: the Potency result is “inactive”.

Regarding `O=C(O)c1ccccc1Nc1cccc(C(F)(F)F)c1`, the Potency result was “inactive”.

As for `O=CCCCC=O`, the Potency entry is “inactive”.

Turning to `O=C(c1ccccc1)c1ccccc1O`, the Potency result was “inactive”.

Regarding `CCOCCOCCO`, the Potency result was “inactive”.

As for `Nc1ccccc1N`, the Potency entry is “inactive”.

For `COc1ccc(C(=O)CC(=O)c2ccc(C(C)(C)C)cc2)cc1`, the Potency entry is “inactive”.

Regarding `C[C@]12CC[C@H]3[C@@H](CCC4=CC(=O)CC[C@@]43C)[C@@H]1CC[C@@H]2C(=O)CO`, the Potency result is “inactive”.

Take `CNCCCC12CCC(c3ccccc31)c1ccccc12`: the Potency is 38.9 µM (active).

As to `Nc1ccc(S(=O)(=O)Nc2cnc3ccccc3n2)cc1`, the Potency entry is “inactive”.

Take `Cc1ncc[nH]1`: the Potency result was “inactive”.

Take `Brc1cc(Oc2cc(Br)c(Br)c(Br)c2Br)c(Br)c(Br)c1Br`: the “activity change, negative = cytotoxicity” value is 3.96% (inactive).
